A selection: hits, their analogues and other compounds. The true share with any hit is near 5%.
UCHL1 block = blocks human UCHL1 ubiquitin-rhodamine cleavage; P09936; purified UCHL1, Ub-rhodamine cleavage fluorescence; inhibition, % at 20 µM; 0.2% of 47,000 active; AID 1645859
USP10 inh = inhibitors of human USP10 deubiquitinase | Q14694 | purified USP10, Ub-rhodamine fluorescence, 60 min | inhibition, % at 20 µM | 1.1% of 47,000 active | AID 1645856
USP8 inh = inhibitors of human USP8 deubiquitinase; P40818; purified USP8, Ub-rhodamine cleavage fluorescence, 30 min; inhibition, % at 20 µM; 4.2% of 47,000 active; AID 1645853
Target sequence (P40818 whole entry, looked up): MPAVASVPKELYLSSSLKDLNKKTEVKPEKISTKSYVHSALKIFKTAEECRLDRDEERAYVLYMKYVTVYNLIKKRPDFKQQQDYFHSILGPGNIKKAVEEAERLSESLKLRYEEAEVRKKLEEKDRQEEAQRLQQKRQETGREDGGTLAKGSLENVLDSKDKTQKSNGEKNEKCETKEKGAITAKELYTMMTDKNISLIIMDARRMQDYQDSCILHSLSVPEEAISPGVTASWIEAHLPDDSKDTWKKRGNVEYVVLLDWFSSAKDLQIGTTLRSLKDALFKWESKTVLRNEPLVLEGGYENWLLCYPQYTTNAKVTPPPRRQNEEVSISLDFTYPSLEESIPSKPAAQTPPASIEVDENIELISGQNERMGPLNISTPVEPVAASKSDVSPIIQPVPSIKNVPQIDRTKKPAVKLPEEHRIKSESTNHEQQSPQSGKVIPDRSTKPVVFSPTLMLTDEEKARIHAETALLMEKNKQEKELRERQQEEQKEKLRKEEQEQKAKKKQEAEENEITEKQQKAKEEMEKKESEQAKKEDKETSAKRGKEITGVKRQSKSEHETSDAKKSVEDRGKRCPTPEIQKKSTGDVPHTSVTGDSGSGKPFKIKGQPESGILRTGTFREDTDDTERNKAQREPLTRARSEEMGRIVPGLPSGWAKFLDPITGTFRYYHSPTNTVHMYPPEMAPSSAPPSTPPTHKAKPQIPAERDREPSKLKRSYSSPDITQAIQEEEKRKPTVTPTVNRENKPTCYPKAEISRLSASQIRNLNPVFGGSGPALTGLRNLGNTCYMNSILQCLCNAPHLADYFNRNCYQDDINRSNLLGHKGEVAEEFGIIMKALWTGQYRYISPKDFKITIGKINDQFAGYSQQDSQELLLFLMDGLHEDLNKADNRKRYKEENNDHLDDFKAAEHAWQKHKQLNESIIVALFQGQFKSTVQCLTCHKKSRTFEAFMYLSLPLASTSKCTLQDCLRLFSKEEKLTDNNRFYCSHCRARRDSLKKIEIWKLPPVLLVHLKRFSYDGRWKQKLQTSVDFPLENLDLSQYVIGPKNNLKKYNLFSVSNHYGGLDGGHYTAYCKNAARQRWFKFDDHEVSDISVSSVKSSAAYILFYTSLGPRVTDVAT
USP7 inh = inhibitors of human USP7 deubiquitinase. Q93009. purified USP7, Ub-rhodamine cleavage fluorescence. inhibition, % at 20 µM. 0.3% of 47,000 active
Numbers stand for hits; n = inactive; x = no result given. No stated cut-off is given here; in the data, active means inhibition above about 30%; inactive means the rest.

SMILES	UCHL1 block	USP10 inh	USP8 inh	USP7 inh
COc1ccc(-c2noc(-c3cccc(OCC(=O)Nc4cccc(C)n4)c3)n2)cc1	n	n	n	n
COc1cc(C(=O)N(Cc2cccc3ccccc23)c2ccccn2)cc(OC)c1OC	n	n	n	n
COc1cc(Cl)cc(CNC(C)C(=O)O)c1O (stereo unspecified)	n	n	66	n
O=C(CCc1c[nH]c2ccccc12)N1C[C@@H](O)[C@H](N2CCCC2)C1	n	n	n	n
COc1ccc(S(=O)(=O)N2CCOCC2)cc1NC(=O)C1Cc2ccccc2CN1C(=O)c1ccco1 (stereo unspecified)	n	n	49	n
O=C(Nc1ccccc1F)c1sccc1Oc1ccc([N+](=O)[O-])cc1F	n	n	87	n
COCc1nc2c(NC(=O)C3CCCCC3)cccn2n1	n	n	n	n
CC(C)CC1NC(=O)C2CCCN2C1=O (stereo unspecified)	41	n	54	n
CC(=O)[C@H]1c2c(c(O)c3c(O)cccc3c2-c2c3c(c(O)c4c(O)cccc24)C(=O)C[C@](C)(O)[C@H]3C(C)=O)C(=O)C[C@]1(C)O	n	n	64	n
O=c1ccc(-c2noc(-c3ccc4cc[nH]c4c3)n2)c[nH]1	n	n	51	n
O=C(NCc1ccccc1F)Nc1ccccc1[N+](=O)[O-]	n	n	n	n
CCc1ccc(S(=O)(=O)Nc2ccc(-c3nnc(-c4ccccc4)o3)cc2)cc1	n	47	32	n
CC(=O)NCc1ccc2[nH]c3c(c2c1)CCCC3	n	n	n	n
CCC(C)CC(C)/C=C(/C=C(C)/C=C/C=C/C=C/C=C/C=C/c1cc2c(c(=O)o1)[C@H](O)[C@@H](O)C(C(O)C(O)CO)O2)C(=O)O (stereo partly specified)	n	n	n	n
Oc1cc(OCCN2CCOCC2)ccc1-c1[nH]ncc1-c1ccc(Br)cc1	n	n	76	n
COc1ccc(NC(=O)C2CC(=O)Nc3nc(SCc4ccccc4)nn32)cc1 (stereo unspecified)	n	n	n	n
O=C(Nc1cc(=O)[nH]c2nc(Cc3ccccc3)nn12)c1ccco1	n	n	48	n
O=C(Nc1cccnc1)C1c2ccccc2C(=O)N(c2ccccc2)C12CCCCC2 (stereo unspecified)	n	31	49	n
COc1ccc(C)cc1NCC(=O)Nc1ncc(Cl)c(C)c1Cl	n	n	36.3	n
CCC(=O)Nc1nc2cc(NC(=O)Nc3ccc(C)cc3)ccc2s1	n	30	47	n
CCNC(=O)c1cc2nc(N(C)C)n(-c3ccccc3)c2s1	n	n	75	n
CC1=C(Cn2c3cccc(=O)c-3nc3ccccc32)CCC(C)(C)C1	61.7	58.1	58.6	34.8
CO/C=C/C(=O)c1cc2cnc3c(=N)cc(NC(C)=O)c([nH]1)c23	n	n	42	n
Cc1nc2ccccc2n(CC(=O)Nc2ccc(F)cc2F)c1=O	n	n	n	n
Cc1cc(NC(=O)CNc2ccccc2F)no1	n	n	n	n
SMILES	UCHL1 block	USP10 inh	USP8 inh	USP7 inh
CCCCN(CC)c1ncnc2c1sc1nc(-c3ccccc3)c3c(c12)CC(C)(C)OC3	n	n	n	n
O=C(COc1ccccc1)Nc1cnc(-c2ccc(Cl)cc2)nc1	n	n	78	n
O=C(Nc1ccc2c(c1)OCCO2)c1cccc2nc3ccccc3nc12	n	n	37.0	n
CC(=O)Nc1ccc(NC(=O)CSc2nccn2C2CCCCC2)cc1	n	n	n	n
COCc1cc(=O)n2c(n1)N(Cc1ccc(F)cc1Cl)CC2	n	n	n	n
Cc1cc(C(F)(F)F)n2nc(C3CCN(C(=O)c4cnn(C)c4C)C3)cc2n1 (stereo unspecified)	n	n	92	n
O=C(Cn1nc(-c2ccccc2)cc(NC(=O)c2ccccc2)c1=O)Nc1ccc(F)cc1	n	37.9	n	x
Cc1ccc(C)c(OCC(=O)Nc2ccc(-c3cn4ccsc4n3)cc2)c1	n	n	n	n
Cc1ccc(Nc2nc(O)c(CC(=O)Nc3ccccc3C)s2)cc1C	n	36	90	n
NS(=O)(=O)c1ccc(CCNC(=O)c2nc(-c3ccccc3)n(-c3ccccc3)n2)cc1	n	n	n	n
COc1ccc2c(c1)C(=O)C/C(=C\c1ccc(Cl)cc1)C2	n	n	n	n
CCC(C)C1C(=O)N(C)C(C(C)CC)C(=O)NCC(=O)N(C)C(C(C)C)C(=O)NC(Cc2ccc(OC)cc2)C(=O)OC(C)C(=O)N2CCCCC2C(=O)N(C)C(C(C)C)C(=O)NC(C(C)C)C(=O)N(C)C(CC(=O)O)C(=O)N1C (stereo unspecified)	n	n	n	n
Cc1ccccc1CNc1nc(N2CCOCC2)nc2c1cnn2C	n	n	n	n
Cc1cnc(NC(=O)c2ccccc2-c2ccccc2)s1	n	n	n	n
COc1ccccc1N1CCN(C(=O)c2ccc3c(=O)n(CCc4ccccc4)c(=O)[nH]c3c2)CC1	n	40	n	n
Nc1ccc([N+](=O)[O-])cc1NC(=O)CSc1ccc2ccccc2c1	n	n	41	n
CC(C)C[C@H](NC(=O)c1ccc2nc(-n3cccc3)sc2c1)C(=O)NCc1ccco1	n	n	53.4	n
Cc1ccc(NC(=O)Cn2c(=O)n(CC(=O)NCc3ccco3)c(=O)c3ccccc32)cc1C	n	n	n	n
Cc1cc2occ(CC(=O)NCC3CCCCC3)c2cc1C(C)C	n	n	n	n
Cc1cc(C)cc(NC(=O)CC2C(=O)OCCN2Cc2ccccc2)c1 (stereo unspecified)	n	n	n	n
O=C1C/C(=C\c2ccc3c(c2)OCO3)Cc2ccccc21	n	n	n	n
O=C(/C=C/c1cnc2ccccc2c1)NCc1ccccc1	n	n	n	n
Cc1ccc(-c2nc(NC(=O)COc3cc(C)cc(C)c3)no2)cc1	n	n	n	n
Cn1cc(CC(=O)NCc2ccc3c(c2)OCO3)c2cccnc21	n	n	n	n
Nc1ncnc2sc(Nc3ccc([N+](=O)[O-])cc3)nc12	n	n	50	n
SMILES	UCHL1 block	USP10 inh	USP8 inh	USP7 inh
Cc1nc(-c2ccccc2F)sc1C(=O)NCc1ccc(S(N)(=O)=O)cc1	n	n	n	n
CSc1nc(SCC(=O)NC(C)CCc2ccccc2)c2c3c(sc2n1)COC(C)(C)C3 (stereo unspecified)	n	n	n	n
CNc1nccnc1C1CN(C(=O)c2snnc2C(C)C)CCO1 (stereo unspecified)	n	n	n	n
COc1cccc(S(=O)(=O)N2C[C@@H]3C[C@H]2C[C@@H]3NC(=O)c2cccnc2)c1	n	n	n	n
COC(=O)c1cc2c(ccn2C)n1Cc1ccc(F)cc1	n	n	52	n
CCN1CCN(c2cc(C)c3cc(NC(=O)c4ccco4)ccc3n2)CC1	n	n	47.5	n
Cc1nc(-c2cc(C(=O)N3CCC(N(C)C)CC3)c3ccccn23)cs1	n	n	n	n
CC1(C)Oc2ccc(C#N)cc2[C@H](N2CCCC2=O)[C@H]1O	n	n	n	n
COc1ccc(Cl)cc1C(=O)NNC(=O)c1cc(-c2ccccc2)n[nH]1	n	40.4	85.1	n
COc1cc2c(cc1OC)CN(c1ncnc3scc(-c4ccccc4)c13)CC2	n	n	37	n
O=C(Cc1ccc(-n2c(=O)c3ccccc3n(Cc3cccc([N+](=O)[O-])c3)c2=O)cc1)NC1CCCC1	n	36	n	n

Bioassay records (PubChem)
